# Hit rate of the full screen: of about 110,000 compounds, about 610 (0.55%) were called active. About 3% were inconclusive and are not listed. This is one part of a sample in which actives are shown more often than they occur. The call rests on the fitted dose curve; in most records, active means well fitted inhibition curve with a large enough effect; inconclusive means small, poorly fitted or top-dose-only effect; inactive means no such curve, though single readings can be large or run the other way.
# Target: Polyunsaturated fatty acid lipoxygenase ALOX15B (Homo sapiens) (UniProt O15296)
# Sequence (O15296 whole entry, looked up): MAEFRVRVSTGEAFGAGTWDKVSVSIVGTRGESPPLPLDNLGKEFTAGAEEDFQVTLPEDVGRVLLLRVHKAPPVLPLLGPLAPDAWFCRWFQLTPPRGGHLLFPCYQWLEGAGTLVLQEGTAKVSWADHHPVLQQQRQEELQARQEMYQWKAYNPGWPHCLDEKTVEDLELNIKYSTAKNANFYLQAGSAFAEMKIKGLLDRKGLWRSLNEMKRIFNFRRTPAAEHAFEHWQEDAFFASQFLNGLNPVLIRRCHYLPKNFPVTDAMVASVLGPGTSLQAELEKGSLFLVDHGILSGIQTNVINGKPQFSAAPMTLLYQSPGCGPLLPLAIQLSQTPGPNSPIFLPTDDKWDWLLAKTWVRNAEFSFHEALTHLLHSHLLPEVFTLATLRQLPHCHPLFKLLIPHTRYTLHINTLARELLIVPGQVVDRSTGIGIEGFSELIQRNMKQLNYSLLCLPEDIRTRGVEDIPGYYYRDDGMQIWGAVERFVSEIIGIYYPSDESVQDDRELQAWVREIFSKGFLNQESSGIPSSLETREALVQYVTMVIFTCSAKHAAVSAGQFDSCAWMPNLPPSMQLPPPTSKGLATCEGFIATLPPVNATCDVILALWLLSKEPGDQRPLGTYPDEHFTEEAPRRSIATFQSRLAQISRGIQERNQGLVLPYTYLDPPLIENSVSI
# Assay: qHTS Assay for Inhibitors of 15-hLO-2 (15-human lipoxygenase 2); further: nearly all actives have a fitted effect of over 60% in size
# Conditions: purified 15hLO-2, xylenol orange hydroperoxide absorbance; series mostly up to 57.1 µM; activity change, negative = inhibition: at the top concentration
# Text: Assay Overview: NIH Molecular Libraries Screening Centers Network [MLSCN] NIH Chemical Genomics Center [NCGC] MLSCN Grant: MH081283-01A1 PI Name: Holman, T.R., University of California, Santa Cruz Human lipoxygenase 15hLO-2 is a member of the closely related lipoxygenase family of enzymes which catalyze the site-specific oxidation of arachidonic acid to various hormone precursor molecules and as such is a candidate for drug development in a variety of disease areas, such as cancer and inflammation. Inhibition of 15hLO-2 activity was screened by utilizing arachidonic acid as a substrate. The extent of hydroperoxide product formation was measured by a secondary chromogenic reaction in which xylenol orange (XO, Sigma-Aldrich, cat. number 39,818-7) reacts with the ferric ions produced from the reaction between the hydroperoxide and ferrous ions. The Fe(III)-XO complex is characterized with red-shifted absorbance at 560 nm. A purified preparation of human 15hLO-2 was supplied by Professor Ted Holman, University of California, Santa Cruz.
# Assay Protocol: Buffer: 25 mM Hepes pH 7.5, 0.01% Triton X-100. Reagents/Controls: Buffer in columns 3 and 4 as negative control (no enzyme). Substrate solution: 45 uM arachidonic acid (Sigma-Aldrich, St. Louis, MO) final concentration dispensed throughout the plate. Enzyme: 50 nM 15hLO-2 final concentration in columns 1, 2, 5-48. Column 1 is neutral (100% activity). Column 2 contained pin-transferred titration of NDGA (nordihidroguaiaretic acid, Sigma-Aldrich, N 5023, top concentration 10 mM in DMSO, then 1:2 dilution in duplicate). (Dilution factor: 23 nL into 4 uL.) Chromogenic detection reagent (divalent iron/xylenol orange, Fe-XO): 200 uM xylenol orange plus 300 uM ferrous ammonium sulfate prepared freshly in 50 mM sulfuric acid. Assay Steps: Three uL of enzyme were dispensed to 1536-well Greiner black clear bottom plates. Compounds and controls (23 nL) were transferred via Kalypsys PinTool. The plates were incubated for 15 min at room temperature, and then 1 uL of substrate solution was added to start the reaction. After room temperature incubation for 90 minutes, 4 uL of Fe-XO solution was added to each well followed by a short spin (1000 rpm, 15 sec) and the plates were then incubated for 30 min. The absorbance at 405 and 573 nm were measured using ViewLux (Perkin-Elmer) High-throughput CCD imager and absorbance protocol settings. The 573-to-405 absorbance ratio was used to compute reaction progress.
# On the % scale 0 is the no-effect control and ±100 the full control effect; potency means the concentration at half of the fitted maximal effect.
Structure (SMILES),"activity change, negative = inhibition",Potency
CCN(CC)CCn1c(=S)[nH]c2ncccc2c1=O,1.31% (inactive),
CC(=O)c1ccc2c(ccc3ccccc32)c1,-0.686% (inactive),
Cc1ccccc1NC(=S)Nc1cccc([N+](=O)[O-])c1,-5.17% (inactive),
CN=C1SC(CC(=O)Nc2ccc(C(=O)O)cc2)C(=O)N1C (centres undefined),7.34% (inactive),
CC1=C(C/C=C(\C)CCCC(C)CCCC(C)CCCC(C)C)C(=O)c2ccccc2C1=O (centres undefined),-19.6% [at 0.0915 µM] (inactive),
COCC(C)NC(=O)c1ccc(-n2nc(C(F)(F)F)cc2-c2cccs2)cc1 (centres undefined),4.55% (inactive),
CCN1C(=O)/C(=C2/Sc3ccccc3N2CCCS(=O)(=O)O)SC1=S,,15.8 µM (active)
N#Cc1ccc(Oc2cc(C(F)(F)F)nc(-c3ccccn3)n2)cc1,5.16% (inactive),
CCN(CC)C(=O)CSc1nnc(-c2cccc(OC)c2)o1,2.94% (inactive),
O=S(=O)(c1ccc(Br)cc1)c1nc(-c2ccccc2)oc1NCc1cccnc1,24.4% (inactive),
Cc1ccnc(N2CCC(C(=O)NC3CCCCCC3)CC2)n1,6.51% (inactive),
COc1ccc(C(=O)NNC(=O)c2cnccn2)cc1[N+](=O)[O-],-1.79% (inactive),
Cc1nc2ccccc2c(=O)n1CCCn1ccnc1,9.49% [at 11.4 µM] (inactive),
Cc1ccc(S(=O)(=O)N2CCC(=O)N([C@H](COCc3ccccc3)Cc3ccccc3)CC2)cc1,6.39% [at 0.0915 µM] (inactive),
CCOC(=O)C1=C(C)c2ccccc2OC1(C)C(=O)OCC (centres undefined),0.734% [at 0.0915 µM] (inactive),
O=c1[nH]c2ccccc2n2c(-c3ccccc3)nnc12,,10 µM (active)
CCOC(=O)C1=C(C)Nc2sc(C(=O)c3ccc(Br)cc3)c(N)c2C1c1ccc(C(=O)OC)cc1 (centres undefined),-18.9% (inactive),
COc1ccc(C)cc1N(C)C(=O)c1coc(=O)c2ccccc12,-9.94% (inactive),
CCC(=O)Nc1ccc(C(=O)Nc2cccc(OC)c2)cc1,2.43% (inactive),
COc1ccc(CN2CCCCC2C)cc1OC (centres undefined),-1.37% (inactive),

Structure (SMILES),"activity change, negative = inhibition",Potency
Cc1cccc(N2C(=O)c3cccnc3C2=O)c1,-4.64% (inactive),
COc1cccc(OC)c1C(=O)Nc1ccc(N2CCCCC2)cc1,3.88% (inactive),
CCc1c(O)nc(SCC(=O)Nc2ccccc2)n(C(C)CC)c1=O (centres undefined),-6.9% (inactive),
CC(C)(CNC(=O)c1cc(=O)[nH]c2ccccc12)N1CCOCC1,4.69% (inactive),
C#CCN(N(C)c1ncc(C(F)(F)F)cc1Cl)S(=O)(=O)c1ccc2ccccc2c1,-5.59% (inactive),
C=CCSc1nc(Cc2ccc(Cl)cc2)nc2ccccc12,4.17% (inactive),
CCCCN(CC)CCNC(=O)c1[nH]c(C)c(C(C)=O)c1C,3.09% (inactive),
CC(=O)c1cccc(NC(=O)C2CCCN2S(=O)(=O)c2cccc3nsnc23)c1 (centres undefined),2.82% (inactive),
O=C1CSC2=NCN(c3ccccc3)CN12,1.46% (inactive),
NNc1nnc(NN)c2ccccc12,35% [at 0.0915 µM] (inactive),
O=C(NCc1ccco1)C1CCCN(S(=O)(=O)c2ccccc2)C1 (centres undefined),-2.62% (inactive),
O=C(NCc1ccco1)C1(c2ccc(Cl)cc2)CCCC1,-3.03% (inactive),
CCc1ccc(C(=O)CSc2nnc(C)c(=O)[nH]2)cc1,2.83% (inactive),
S=C(NCc1cccs1)Nc1ccc(Cl)cc1,-14.3% (inactive),
COc1ccc(Nc2cc(=O)oc3ccccc23)cc1,-1.16% (inactive),
CC(C)c1ccc(N2CCN(C(=O)c3ccccc3NC(=O)/C=C(\C(=O)O)c3ccccc3)CC2)cc1,-27.6% (inactive),
Cc1cccc(-n2cnc(C(=O)Nc3cccnc3)c2)n1,3.31% (inactive),
Cc1ccc(NC(=O)Cn2nc(C)c3ccccc3c2=O)c(C)c1,-7.07% (inactive),
CCN1CCN(C(=O)/C=C\C(=O)O)CC1,4% (inactive),
CC(C)CCNC(=O)CC1C(=O)N(Cc2ccccc2)C(C)c2nc3ccccc3n21 (centres undefined),12.6% (inactive),

Structure (SMILES),"activity change, negative = inhibition",Potency
COc1cc(/C=N/O)cc(Br)c1OCc1cccc(Cl)c1,-5.31% (inactive),
COc1ccccc1NC(=O)[C@H](COCc1ccccc1)NC(=O)OC(C)(C)C,-3.55% (inactive),
O=C(CCc1ccc(S(=O)(=O)N2CCOCC2)cc1)Nc1ccc2ccccc2c1,-2.44% (inactive),
CCCc1cc(=O)[nH]c(SCC(=O)c2cc(C)n(CCC)c2C)n1,-8.86% (inactive),
COc1ccc(Oc2c(Cl)cnn(-c3ccccc3)c2=O)cc1,-7.51% (inactive),
COC(=O)C1C(=O)NCC1c1ccc(OC)cc1 (centres undefined),1.92% (inactive),
Cc1ccc(-c2csc(NC(=O)Cc3cccs3)n2)cc1C,-5.8% (inactive),
Cc1ccc(CC2(O)CCN(CCOc3ccc(O)cc3)CC2)cc1,15.1% [at 0.0915 µM] (inactive),
CCCNC(=O)NCc1ccc(N2CCCC2=O)cc1,-2.71% (inactive),
FC(F)(F)c1cnc(Oc2ccccc2-c2nnc(-c3ccc(Cl)cc3)o2)c(Cl)c1,-0.426% (inactive),
COc1ccc(Nc2nc(=O)[nH]nc2C)cc1,-3.1% (inactive),
Cc1ccc(-c2cccc([C@H]3[C@@H]4C=CC[C@@H](C)[C@@H]4C(=O)N3Cc3ccccc3)c2)cc1,17.8% [at 0.0915 µM] (inactive),
COc1ccc(-c2nnc(SC(=O)N3c4ccccc4Sc4ccccc43)o2)cc1,,10 µM (active)
O=c1[nH]c(-c2ccccc2)c(-c2ccccc2)[nH]1,-8.38% (inactive),
COc1cc(OC)c2c(-c3cccc(-c4cccc(N)c4)c3)cc(=O)oc2c1,3.54% [at 0.0915 µM] (inactive),
COC(=O)CNC(=O)c1ccccc1F,1.73% (inactive),
COc1ccc(C(=O)CN(C(=O)c2ccc(Cl)cc2)N2C(=O)c3ccccc3C2=O)cc1,-10.7% (inactive),
O=C(Nc1nnc(C2CC2)s1)c1ccccn1,28.8% (inactive),
CCC(C)N1C(=O)S/C(=C/c2ccc(Sc3nc4ccccc4[nH]3)o2)C1=O (centres undefined),42.9% (inactive),

# Reference: PubChem BioAssay AID881 (National Center for Advancing Translational Sciences (NCATS), 2007)
